# Assay outcomes from PubChem BioAssay.
# GLS inhibitor = inhibitors of human glutaminase (GLS) | O94925 | Potency, µM (doses to about 45.5 µM), without a hit: at the highest dose activity change, negative = inhibition, usual class: inhibitors | GLS enzymatic activity, qHTS titration | 410,000 tested, 0.21% active; note: % is set by controls: 0 for no effect and ±100 for the full control effect
#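 Human kidney-isoform GLS in 45 mM KH2PO4 pH 8.2, 0.02% Tween-20, with compound, started with 1mM L-Glutamine (added stock). Glutamate oxidase/HRP/Amplex red coupled fluorescence read at start and after 30 min at RT.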
# JMJD2A Tudor = inhibitors of human JMJD2A Tudor domain; AID 504339; O75164; 390,000 tested, 4.4% active; Potency, µM (doses to about 114 µM), for the others: top-dose activity change, negative = inhibition, actives largely listed as inhibitors; AlphaScreen JMJD2A-Tudor / H3K4me3 peptide binding; note: % is set by controls: 0 for no effect and ±100 for the full control effect; nearly all actives have a fitted effect of over 50% in size
# BAZ2B block = inhibitors of human BAZ2B bromodomain | Q9UIF8 | AlphaScreen BAZ2B-H3K14Ac peptide displacement | Potency, µM (highest dose often 114 µM), inactives show top-dose activity change, negative = inhibition, actives largely listed as inhibitors | 360,000 tested, 4.4% active | AID 504333; note: % is set by controls: 0 for no effect and ±100 for the full control effect; nearly all actives have a fitted effect of over 60% in size
#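 BAZ2B (50 nM) with biotin-H3(5-23)K14Ac peptide (50 nM) in PBS pH 7.4, 0.01% Tween-20, preformed 30 min, then compound 30 min at room temperature; top concentration 110uM. AlphaScreen streptavidin donor/nickel chelate acceptor beads (10 ug/mL final), 20 min dark, signal read.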
# G9a block = G9a (human) methyltransferase inhibition; Potency, µM (doses to about 102 µM), without a hit: at the highest dose activity, negative = inhibition, actives largely listed as inhibitors; 350,000 tested, 8.8% active; G9a H3K9 monomethylation, AlphaScreen, 2 h; note: % is set by controls: 0 for no effect and ±100 for the full control effect; nearly all actives have a fitted effect of over 75% in size
# Target sequence (Q96KQ7 913-1193 limits assumed): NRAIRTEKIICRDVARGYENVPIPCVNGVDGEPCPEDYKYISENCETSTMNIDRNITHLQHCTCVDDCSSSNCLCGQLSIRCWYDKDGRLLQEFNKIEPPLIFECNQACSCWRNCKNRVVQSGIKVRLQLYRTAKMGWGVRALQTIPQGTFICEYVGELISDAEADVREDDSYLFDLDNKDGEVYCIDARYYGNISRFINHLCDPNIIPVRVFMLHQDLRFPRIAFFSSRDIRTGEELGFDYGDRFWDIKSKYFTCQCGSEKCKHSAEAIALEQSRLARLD
#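 Methyltransferase reactions run at room temperature for 2 h (20 nM enzyme, 500 nM biotin-H3K9 peptide, 20 uM SAM) after a 15 min compound preincubation; product detected by AlphaScreen beads and anti-H3K9me1 antibody.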
# L3MBTL1 inh = inhibitors of human L3MBTL1 | AlphaScreen L3MBTL1–H3K9me1 peptide binding | Potency, µM (top dose mostly 57.1 µM), for the others: at the highest dose activity, negative = inhibition, usual class: inhibitors | 230,000 tested, 0.66% active | AID 485360; note: % is set by controls: 0 for no effect and ±100 for the full control effect; nearly all actives have a fitted effect of over 60% in size
#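 L3MBTL1 (50 nM) pre-complexed 30 min with biotinylated H3(1-15)K9me1 peptide (75 nM), then compounds added for 30 min at room temperature; AlphaScreen streptavidin donor/nickel chelate acceptor beads (10 ug/mL final) read after 30 min dark incubation.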
# HP1b chromo inh = HP1-beta chromodomain-methylated histone interaction inhibition; P83916; AlphaScreen HP1-beta / biotin-H3K9me3 peptide binding; Potency, µM (doses to about 114 µM), for the others: top-dose activity change, negative = inhibition, actives largely listed as inhibitors; 390,000 tested, 0.56% active; AID 540317; note: nearly all actives have a fitted effect of over 70% in size
# Target sequence (P83916 whole entry, looked up): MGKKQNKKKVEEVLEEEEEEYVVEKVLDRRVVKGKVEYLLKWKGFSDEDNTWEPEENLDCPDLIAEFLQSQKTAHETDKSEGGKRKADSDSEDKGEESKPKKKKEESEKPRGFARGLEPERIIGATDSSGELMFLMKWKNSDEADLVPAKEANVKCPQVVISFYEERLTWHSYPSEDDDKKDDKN
#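 HP1-beta protein (50 nM final) preincubated 30 min at room temperature with biotinylated H3(1-18)K9me3 peptide (50 nM) in PBS pH 7.4, 0.01% Tween-20, then compound added for 30 min. AlphaScreen streptavidin donor/nickel chelate acceptor beads (10 ug/mL final), 30 min dark, luminescence read.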
# Numbers without * were called inactive; ? = inconclusive; / = not tested or not shown; [ ] = dose if it differs, or a comment. Rows were chosen to be rich in hits. Some 10% of all compounds tested hit in one or more screens of this group. Calls come from the whole dose curve; as a rule, active = well fitted curve in the direction sought with a large enough effect; inconclusive = small, poorly fitted or top-dose-only effect, or another doubt; inactive = no such curve, though single readings can be large; an effect the other way counts as inactive or inconclusive. Potency is the fitted concentration of half-maximal effect.
SMILES,GLS inhibitor,JMJD2A Tudor,BAZ2B block,G9a block,L3MBTL1 inh,HP1b chromo inh
C=CCOC(=O)c1cc(-c2ccc(/C=C3\C(=O)NC(=O)C(C#N)=C3C)o2)ccc1Cl,-27.5%,50.1µM*,35.5µM*,8.91µM*,/,-96.6%
Cc1ccc(-n2c(SCC(=O)N3CCC(C)CC3)nc3c([nH]c4ccccc43)c2=O)cc1,9.8%,-10.0%,-0.7%,-0.3%[59 µM],/,19.6%[57 µM]
O=C(O)COc1ccc(S(=O)(=O)N2CCCC2)cc1,-1.1%,3.3%,6.5%,?,1.5%,39.8%
O=S(=O)(NCc1ccc(F)cc1)c1ccc(N2CCCCS2(=O)=O)cc1,-16.0%,-2.0%,-8.4%,-0.2%[59 µM],/,13.1%
C=CCc1ccc(OCCn2cncn2)c(OC)c1,-3.7%,5.9%,10.2%,-15.7%,8.5%,34.0%
OC(CN1CCCC1)Cn1ccc2ccccc21 (stereo not given),-2.3%,20µM*,50.1µM*,14.1µM*,/,23.3%
O=C1CCCN1CCC1CCN(C2CC(=O)N(Cc3ccc(N4CCCC4=O)cc3)C2=O)CC1 (stereo not given),-5.5%,-4.9%,-4.6%,?,22.5%[11.4 µM],37.6%
Cc1cccc(N2C(=O)/C(=C\c3ccc(C(=O)O)cc3)c3ccccc3C2=O)c1,-24.4%,-28.3%,?,44.7µM*,1.4%,27.0%
COc1ccc(S(=O)(=O)N2CCOCC2)cc1NC(=O)c1cc2ccccc2o1,4.5%,-26.8%,3.2%,44.7µM*,-12.4%,10.5%
Cc1cc(Cl)c2ccc3ccccc3c2n1,1.9%,20.8%,57.8%,25.1µM*,37.0%,27.2%
CC(C)(C)N1C(=O)c2ccccc2NC(=O)N1Cc1ccccc1,-7.6%,-0.6%,-12.3%,-24.1%[59 µM],/,37.2%
CCN(CCCNC(=O)CN1N=C(c2ccc(OC)cc2)CCC1=O)c1cccc(C)c1,7.2%,79.4µM*,39.8µM*,11.2µM*,/,?
O=C1N=C(N2CCOCC2)SC1=Cc1ccco1,-14.0%,-4.1%,/,/,/,22.4%
SC(COCc1ccccc1)CN1CCN(Cc2ccc3c(c2)OCO3)CC1 (stereo not given),5.8%,?,?,22.4µM*,-24.2%,5.3%
O=c1c2ccccc2cnn1Cc1n[nH]c(=S)n1-c1ccc(F)c(Cl)c1,-0.8%,7.94µM*,-24.9%,3.16µM*,-8.2%,31.8%
CCOc1ccccc1-c1noc(CSc2nnc(-c3ccccc3)n2-c2ccc(F)cc2)n1,1.9%,-11.1%,11.0%,12.2%[59 µM],/,61.3%
CCC(c1nnnn1Cc1ccccc1)N1CCN(C(=O)c2ccco2)CC1 (stereo not given),1.7%,17.2%,14.8%,79.4µM*,-12.0%,23.8%
Cc1nnc(C)n1/N=C/c1cccc([N+](=O)[O-])c1,-0.1%,8.2%,-3.7%,1.8%,25.2%,34.9%
CCCCn1c(N)c(N(CCOC)C(=O)c2cc(-c3ccco3)nc3ccccc23)c(=O)[nH]c1=O,?,39.8µM*,50.1µM*,39.8µM*,?,-37.8%
O=c1c(CCc2ccccc2)nc2cnc(N3CCOCC3)nc2n1C1CC1,/,/,/,7.1%[0.501 µM],/,/
O=C(OCC#CCSc1nnc(-c2cc3ccccc3cc2O)o1)c1ccc(F)cc1,/,-13.6%,/,/,/,/
COc1ccc(OCC2c3cc(OC)c(OC)cc3CCN2C(=O)C(C)C)cc1 (stereo not given),4.3%,56.2µM*,-36.6%,?,/,-8.3%
COc1ccc(OC)c(/C=N/NC(=O)C(=O)N2CCCC2)c1,-3.8%,-7.8%,-1.6%,27.7%,-1.5%,68.9%
Cc1cccc(-n2c(SCC(=O)Nc3ccccc3C)nc3c(oc4ccccc43)c2=O)c1,5.0%,4.4%,0.7%,-4.1%[59 µM],/,28.1%
COc1ccc(CCNC(=O)C(C)n2nc(C)c3sc4ccccc4c3c2=O)c(OC)c1 (stereo not given),8.0%,?,-33.7%,?,/,-1.9%
COc1ccc(CN2CCN(c3cccc(C)c3C)CC2)cc1OC,/,7.4%,56.2µM*,11.2µM*,/,16.7%
COc1cccc(/C=N/Nc2nccnc2Cl)c1O,0.0%,39.8µM*,14.1µM*,60.9%[12.7 µM],?,21.4%
CCOC(=O)c1c(-n2c(C)cc(C=O)c2C)sc2c1CCCC2,-1.6%,56.2µM*,?,?,-3.6%,-29.8%
